Holding throughout (settings): mRNA level, 48 h; actives raise or lower the signal
Read-out in assay [1]: Peroxisomal acyl-coenzyme A oxidase 1 (ACOX1) gene, ACOX1 (gene 51)
Kind of assay: LTEA_HepaRG_ACOX1: Life Technologies and Expression Analysis (LTEA) Assay for Peroxisomal acyl-coenzyme A oxidase 1 (ACOX1) gene using HepaRG (AID 2283467). The gist of the method: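 Measured by qRT-PCR against three housekeeping genes: ACOX1 transcript change in human HepaRG cells after 48 h dosing. Concentrations ran up to 100 uM in half-log steps. Curves were fitted bidirectionally relative to 0.5% DMSO.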

Read-out in assay [2]: Alkaline Phosphatase, Placental (ALPP) gene, ALPP (gene 250)
Kind of assay: LTEA_HepaRG_ALPP: Life Technologies and Expression Analysis (LTEA) Assay for Alkaline Phosphatase, Placental (ALPP) gene using HepaRG (AID 2283468). The procedure, abridged: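 qRT-PCR readout of ALPP mRNA (Fluidigm TaqMan), normalized to ACTB/GAPDH/POLR2A, after 48 h chemical exposure of HepaRG cells; 8-point half-log series, top 100 uM, 0.5% DMSO vehicle. Bidirectional curve fit versus DMSO baseline.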

Read-out in assay [3]: Bcl-2 (BAD) gene, BAD (gene 572)
Put plainly: LTEA_HepaRG_BAD: Life Technologies and Expression Analysis (LTEA) Assay for Bcl-2 (BAD) gene using HepaRG (AID 2283469). The procedure, abridged:
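BAD transcript change, measured by qRT-PCR against three housekeeping genes and fitted in both directions relative to 0.5% DMSO, after 48 h chemical treatment of human HepaRG liver cells at concentrations up to 100 uM.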

Read-out in assay [4]: Bcl-2 (BAX) gene, BAX (gene 581)
Kind of assay: LTEA_HepaRG_BAX: Life Technologies and Expression Analysis (LTEA) Assay for Bcl-2 (BAX) gene using HepaRG (AID 2283470). The gist of the method: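 HepaRG (human liver), 48 h exposure, duplicate wells. 8-pt curve, half-log from 100 uM, 0.5% DMSO. BAX transcript by TaqMan qRT-PCR; ACTB/GAPDH/POLR2A normalization; gain or loss vs DMSO baseline.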

Read-out in assay [5]: adenosine kinase (ADK) gene, ADK (gene 132)
Kind of assay: LTEA_HepaRG_ADK: Life Technologies and Expression Analysis (LTEA) Assay for adenosine kinase (ADK) gene using HepaRG (AID 2283471). The gist of the method: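 Read-out is ADK transcript level measured by qRT-PCR and normalised to three housekeeping genes. Cells are human HepaRG, dosed for 48 h at up to 100 uM in 0.5% DMSO. Gain or loss of signal is fitted against DMSO controls.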

Read-out in assay [6]: Alpha-fetoprotein (AFP) gene, AFP (gene 174)
Kind of assay: LTEA_HepaRG_AFP: Life Technologies and Expression Analysis (LTEA) Assay for Alpha-fetoprotein (AFP) gene using HepaRG (AID 2283472). The procedure, abridged: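 HepaRG, single lot; 48 h post-plating -> serum-free induction medium; cpd 8-pt, 100 uM top, half-log, 0.5% DMSO, duplicate, 48 h. RNA -> qRT-PCR AFP, norm ACTB/GAPDH/POLR2A. Bidirectional fit vs DMSO.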

Read-out in another assay: BCL2L11 (gene 10018)
Kind of assay: LTEA_HepaRG_BCL2L11: Life Technologies and Expression Analysis (LTEA) Assay for Bcl-2 (BCL2L11) gene using HepaRG (AID 2283473). The procedure, abridged:
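HepaRG, 48 h exposure, 8-pt half-log series from 100 uM in 0.5% DMSO, duplicates; qRT-PCR (Fluidigm TaqMan) for BCL2L11, housekeeping-normalized; bidirectional curve fit relative to DMSO baseline.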

Read-out in assay [7]: Apolipoprotein A-V (APOA5) gene, APOA5 (gene 116519)
Put plainly: LTEA_HepaRG_APOA5: Life Technologies and Expression Analysis (LTEA) Assay for Apolipoprotein A-V (APOA5) gene using HepaRG (AID 2283474). The procedure, abridged: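 HepaRG, 48 h chemical exposure in serum-free induction medium, 8-pt half-log series (top 100 uM), 0.5% DMSO vehicle, duplicates. Readout: APOA5 mRNA by qRT-PCR, housekeeping-normalized; bidirectional fit vs DMSO baseline.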

Read-out in assay [8]: Apoptosis regulator Bcl-2 (Homo sapiens) (UniProt P10415)
Put plainly: LTEA_HepaRG_BCL2: Life Technologies and Expression Analysis (LTEA) Assay for Bcl-2 gene using HepaRG (AID 2283475). The procedure, abridged:
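HepaRG, plated 48 h then switched to serum-free induction medium; dosed 48 h, 8 conc. (max 100 uM, half-log steps), duplicate, 0.5% DMSO. Lysis in RLT, RNA isolated, TaqMan qRT-PCR for BCL2; ACTB/GAPDH/POLR2A normalisation; bidirectional fit vs DMSO.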

Read-out in assay [9]: Bcl-2 (BID) gene, BID (gene 637)
Kind of assay: LTEA_HepaRG_BID: Life Technologies and Expression Analysis (LTEA) Assay for Bcl-2 (BID) gene using HepaRG (AID 2283476). The procedure, abridged:
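Transcript levels of BID, measured by qRT-PCR and normalized to three housekeeping genes, were fitted bidirectionally against DMSO controls. Cells were HepaRG, dosed 48 h at up to 100 uM.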

Read-out in another assay: Caspase-3 (Homo sapiens) (UniProt P42574)
Kind of assay: LTEA_HepaRG_CASP3: Life Technologies and Expression Analysis (LTEA) Assay for cysteine-aspartic acid protease (CASP3) using HepaRG (AID 2283477). The gist of the method:
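HepaRG, 48 h exposure, 8 conc. (top 100 uM, half-log steps, duplicate), 0.5% DMSO vehicle; qRT-PCR of CASP3 transcript, housekeeping-normalised (ACTB/GAPDH/POLR2A); bidirectional curve fit vs DMSO baseline.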

Read-out in assay [10]: Cytochrome P450 (CYP24A1), CYP24A1 (gene 1591)
Put plainly: LTEA_HepaRG_CYP24A1: Life Technologies and Expression Analysis (LTEA) Assay for Cytochrome P450 (CYP24A1) using HepaRG (AID 2283478). The procedure, abridged:
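qRT-PCR read-out: CYP24A1 transcript levels normalized to three housekeeping genes, bidirectional curve fits against 0.5% DMSO baseline. Human HepaRG cells treated 48 h with chemicals at eight concentrations from 100 uM in half-log steps.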

Read-out in assay [11]: Cytochrome P450 (CYP1A2), CYP1A2 (gene 1544)
Put plainly: LTEA_HepaRG_CYP1A2: Life Technologies and Expression Analysis (LTEA) Assay for Cytochrome P450 (CYP1A2) using HepaRG (AID 2283479). The gist of the method: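 HepaRG, 48 h exposure, top 100 uM, half-log 8-pt, 0.5% DMSO vehicle, duplicates. Readout: TaqMan qRT-PCR of CYP1A2 mRNA, housekeeping-normalized (ACTB/GAPDH/POLR2A). Gain/loss fit relative to DMSO baseline.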

Read-out in assay [12]: cysteine-aspartic acid protease (CASP8), CASP8 (gene 841)
Put plainly: LTEA_HepaRG_CASP8: Life Technologies and Expression Analysis (LTEA) Assay for cysteine-aspartic acid protease (CASP8) using HepaRG (AID 2283480). The procedure, abridged:
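HepaRG, 48 h exposure, duplicate wells; 8 conc, half-log from 100 uM, 0.5% DMSO. Serum-free induction medium. CASP8 mRNA by TaqMan qRT-PCR, norm. ACTB/GAPDH/POLR2A; gain/loss fitted vs DMSO.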

Read-out in assay [13]: Cytochrome P450 2C19 (Homo sapiens) (UniProt P33261)
Put plainly: LTEA_HepaRG_CYP2C19: Life Technologies and Expression Analysis (LTEA) Assay for CYP2C19 using HepaRG (AID 2283482). The procedure, abridged:
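HepaRG, 48 h chemical exposure, 8-pt half-log series from 100 uM in 0.5% DMSO, duplicates. Readout: CYP2C19 mRNA by TaqMan qRT-PCR, housekeeping-normalized. Bidirectional fit vs DMSO baseline; phenobarbital 1mM as induction control.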

Read-out in a further assay: CYP2C8 (gene 1558)
Kind of assay: LTEA_HepaRG_CYP2C8: Life Technologies and Expression Analysis (LTEA) Assay for CYP2C8 using HepaRG (AID 2283483). The procedure, abridged: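 CYP2C8 mRNA induction or loss, by qRT-PCR normalized to ACTB/GAPDH/POLR2A, is read in HepaRG cells after 48 h treatment. Concentrations run from 100 uM down in half-log dilutions, with 0.5% DMSO as vehicle and baseline.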

Read-out in a further assay: CYP2C9 (gene 1559)
Kind of assay: LTEA_HepaRG_CYP2C9: Life Technologies and Expression Analysis (LTEA) Assay for CYP2C9 using HepaRG (AID 2283484). The procedure, abridged:
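Cells plated 48 h, switched to serum-free induction medium, then treated in duplicate for 48 h at eight concentrations (max 100 uM, 0.5% DMSO). RNA then analysed by qRT-PCR for CYP2C9; curves fitted in both directions relative to DMSO.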

Read-out in a further assay: CYP2E1 (gene 1571)
Kind of assay: LTEA_HepaRG_CYP2E1: Life Technologies and Expression Analysis (LTEA) Assay for CYP2E1 using HepaRG (AID 2283485). The gist of the method:
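Human liver line HepaRG, plated 48 h, then serum-free induction medium + chemical x 48 h; 8-pt CRC from 100 uM, half-log, 0.5% DMSO, n=2. Readout: CYP2E1 mRNA qRT-PCR vs ACTB/GAPDH/POLR2A; bidirectional fit vs DMSO.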

Read-out in the next assay: CYP4A11 (gene 1579)
Kind of assay: LTEA_HepaRG_CYP4A11: Life Technologies and Expression Analysis (LTEA) Assay for CYP4A11 using HepaRG (AID 2283486). The procedure, abridged: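 CYP4A11 transcript levels were quantified by TaqMan qRT-PCR after HepaRG human liver cells were treated for 48 hours with test chemicals (top 100 uM, half-log dilutions, 0.5% DMSO). Gain or loss of signal was fitted relative to DMSO.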

Read-out in assay [14]: Cytochrome P450 (CYP2B6), CYP2B6 (gene 1555)
Kind of assay: LTEA_HepaRG_CYP2B6: Life Technologies and Expression Analysis (LTEA) Assay for Cytochrome P450 (CYP2B6) using HepaRG (AID 2283481). The gist of the method: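 Read-out is CYP2B6 mRNA by TaqMan qRT-PCR, normalized to three housekeeping genes and fitted bidirectionally against 0.5% DMSO baseline. Human HepaRG cells received test chemicals for 48 h, top concentration 100 uM, half-log dilutions.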

Structures are written as SMILES. Calls of active or inactive are those of the source. How the source made its calls: active means hit-call score of the fitted dose curve at least 0.9, where 1 is the maximum; inactive means score below 0.9.

Data on three molecules can be found in PubChem BioAssay (EPA / NIEHS).

Sequence of Cytochrome P450 2C19 (Homo sapiens) (P33261 whole entry, looked up): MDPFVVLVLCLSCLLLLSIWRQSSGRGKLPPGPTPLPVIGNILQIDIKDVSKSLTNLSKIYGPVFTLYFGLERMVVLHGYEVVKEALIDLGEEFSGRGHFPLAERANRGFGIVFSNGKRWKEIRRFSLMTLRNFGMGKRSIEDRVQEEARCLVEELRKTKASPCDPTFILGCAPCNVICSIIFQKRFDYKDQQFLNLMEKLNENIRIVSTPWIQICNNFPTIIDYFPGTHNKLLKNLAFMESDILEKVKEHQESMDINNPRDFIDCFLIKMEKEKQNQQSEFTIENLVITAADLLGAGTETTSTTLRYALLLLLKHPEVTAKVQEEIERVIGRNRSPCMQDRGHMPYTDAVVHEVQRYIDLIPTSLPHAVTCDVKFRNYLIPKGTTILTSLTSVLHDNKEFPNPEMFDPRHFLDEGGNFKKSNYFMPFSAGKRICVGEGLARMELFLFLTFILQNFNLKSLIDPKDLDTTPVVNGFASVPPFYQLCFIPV
Sequence of Apoptosis regulator Bcl-2 (Homo sapiens) (P10415 whole entry, looked up): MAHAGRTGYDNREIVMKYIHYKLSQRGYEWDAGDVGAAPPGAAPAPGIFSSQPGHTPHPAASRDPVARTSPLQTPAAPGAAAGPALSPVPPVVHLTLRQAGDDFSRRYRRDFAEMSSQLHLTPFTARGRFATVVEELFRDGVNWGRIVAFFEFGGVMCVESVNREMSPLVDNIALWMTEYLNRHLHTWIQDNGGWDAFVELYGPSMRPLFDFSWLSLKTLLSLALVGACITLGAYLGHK
Sequence of Caspase-3 (Homo sapiens) (P42574 whole entry, looked up): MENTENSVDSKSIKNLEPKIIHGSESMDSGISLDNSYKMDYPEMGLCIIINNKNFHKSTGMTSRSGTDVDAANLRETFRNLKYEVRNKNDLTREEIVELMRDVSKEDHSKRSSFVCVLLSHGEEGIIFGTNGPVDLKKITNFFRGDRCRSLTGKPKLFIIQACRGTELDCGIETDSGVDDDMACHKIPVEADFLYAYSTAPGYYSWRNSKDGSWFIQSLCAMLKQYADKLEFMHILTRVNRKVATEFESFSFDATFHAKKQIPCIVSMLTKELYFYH

In the case of `Nc1nc(=S)c2[nH]cnc2[nH]1`, the AC50 – broadly, the midpoint of the concentration-response curve, whichever way the signal moves – is 12.2 µM (active) in assay [1]; 3.39 µM (active) in assay [4]; 6.35 µM (active) in [6]; 3.48 µM (active) in assay [7]; 3.04 µM (active) in assay [11]; 9.48 µM (active) in assay [13]. Besides, the AC50 with CYP2C8 (gene 1558) is 32.2 µM (active); with CYP2C9 (gene 1559) it was 7.91 µM (active); with CYP2E1 (gene 1571) it was 5.72 µM (active); with CYP4A11 (gene 1579), 6.3 µM (active). The outcome (in assay [2]; in assay [3]; in assay [5]; with BCL2L11 (gene 10018); in assay [8]; in assay [9]) was inactive. Moreover, the result (with Caspase-3 (Homo sapiens); in assay [10]; in [12]) was inactive.
As to `C=CCc1ccc(OC)c(OC)c1`, the molecule was classed as inactive in assay [1], in [2], in [3], in assay [4], in [5] and in [6]. For the same molecule, the result (in the assay with BCL2L11 (gene 10018); in assay [7]; in assay [8]; with Caspase-3 (Homo sapiens); in assay [10]; in assay [12]) was inactive. In addition, the molecule was called inactive (in assay [13]; with CYP2C8 (gene 1558); with CYP2C9 (gene 1559); with CYP2E1 (gene 1571); in the assay with CYP4A11 (gene 1579)). The results for the half-maximal activity concentration (AC50) in assay [9] and in assay [14] were 9.92 µM (active) and 2.13 µM (active), respectively.
With `C/C=C/C=C/C(=O)O`, the outcome in assay [1], in assay [2], in assay [3], in [4], in assay [5] and in assay [6] was inactive. Also, the molecule was classed as inactive (in [7]; in [8]; in assay [9]; with Caspase-3 (Homo sapiens); in assay [10]; in assay [11]). Besides, the molecule was called inactive (in assay [12]; in [13]; with CYP2C8 (gene 1558); in the assay with CYP2C9 (gene 1559); in the assay with CYP2E1 (gene 1571); with CYP4A11 (gene 1579)). Besides, in the assay with BCL2L11 (gene 10018), the AC50 is 0.00162 µM (active).
